Here are results for 24 molecules from PubChem BioAssay (EPA / NIEHS).

Experiment [1] is described as follows: ACEA_ER_80hr: ACEA Biosciences xCELLigence Real-Time Cell Analysis on Estrogen Receptor Agonism for Proliferation (AID 2282667; active means hit-call score of the fitted dose curve at least 0.9, where 1 is the maximum). The note with it: T47D proliferation, impedance (xCELLigence), 80 h. In outline: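 Impedance readout (RT-CES) of T47D proliferation at 80 h post-dose; gain of signal vs DMSO baseline. Compounds: 8 conc, 1:4 serial, top 100 uM final, ≤0.5% DMSO; biological duplicate.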

The nature of experiment [2]: APR_HepG2_CellCycleArrest_24hr: Apredica 24-hour HepG2 Assay for Cell Cycle Arrest (AID 2282905).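 Further: cell cycle arrest scored as ratio of 2N to 4N nuclear DNA content.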 Conditions: imaging, actives raise or lower the signal. Put shortly:
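Step one: dose HepG2 with test compounds, 0.39–200 uM, 0.5% DMSO, 24 hr. Step two: fix, permeabilize, stain nuclei with Hoechst 33342. Step three: image six fields per well at 20x, quantify DNA content, fit bidirectionally relative to DMSO.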

Experiment [3] in a line: APR_HepG2_NuclearSize_24hr: Apredica 24-hour HepG2 Assay for Nuclear Size (AID 2282907). Conditions: high-content imaging, actives raise or lower the signal. In outline:
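After fixation and permeabilization, 24-hr-treated HepG2 cells were stained with Hoechst 33342 and imaged on an ArrayScan (20x). Doses spanned 0.39–200 uM in duplicate. Nuclear diameter changes in either direction were fitted relative to 0.5% DMSO controls.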

The nature of experiment [4]: APR_HepG2_CellLoss_24hr: Apredica 24-hour HepG2 Assay for Cell Loss (AID 2282908).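 On AC50: fit in both directions so a hit may be cell loss or gain.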 Conditions: high-content imaging. In outline: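 Duplicate wells received compound at ten concentrations (0.39–200 uM; final DMSO 0.5% v/v). After fixation with formaldehyde, nuclei stained with Hoechst 33342 were imaged at 20x. Loss or gain of cell count was fitted relative to DMSO controls.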

The nature of experiment [5]: APR_HepG2_MicrotubuleCSK_24hr: Apredica 24-hour HepG2 Assay for Microtubule CSK Stabilty (AID 2282909). The note with it: HepG2 microtubule cytoskeleton imaging, actives raise or lower the signal. Put shortly:
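Microtubule stability is scored from tubulin immunofluorescence in fixed HepG2 cells imaged at 20x. Cells receive ten compound concentrations up to 200 uM for 24 h; taxol and DMSO serve as positive and negative controls.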

The nature of experiment [6]: APR_HepG2_MitoMembPot_24hr: Apredica 24-hour HepG2 Assay for Mitochondrial Membrane Potential (AID 2282911). The note with it: imaging, actives raise or lower the signal. Put shortly: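 HepG2, 24 hr dosing, 10 concentrations 0.39–200 uM, 0.5% DMSO final. Live-cell MitoTracker Red CMXRos 250 nM 30 min, then 3.7% formaldehyde fix. HCS fluorescence imaging, 20x; bidirectional fit vs DMSO baseline.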

Experiment [7] can be described thus: APR_HepG2_MitoMass_24hr: Apredica 24-hour HepG2 Assay for Mitochondrial Mass (AID 2282912). The note with it: high-content imaging, actives raise or lower the signal. Put shortly: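 Readout: fluorescence of MitoTracker Red CMXRos (250 nM, added 30 min pre-fixation) in fixed HepG2 cells imaged by HCS. Exposure lasted 24 hr at 0.39–200 uM; increases and decreases were both fitted relative to DMSO.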

Experiment [8] in a line: APR_HepG2_CellCycleArrest_72hr: Apredica 72-hour HepG2 Assay for Cell Cycle Arrest (AID 2282914). The note with it: high-content imaging, actives raise or lower the signal. In outline:
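HepG2, 72 hr exposure, 10-point 0.39–200 uM, duplicate, 0.5% DMSO final. Fix 3.7% formaldehyde 30 min RT, Triton X-100 0.5%, Hoechst 33342 2 ug/mL. ArrayScan 20x, six fields/well; DNA content per nucleus; bidirectional fit vs DMSO.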

The nature of experiment [9]: APR_HepG2_p53Act_24hr: Apredica 24-hour HepG2 Assay for p53 Activation (AID 2282913).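 Further: p53 protein immunofluorescence averaged per cell in HepG2 with Hoechst nuclei.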 The note with it: high-content imaging, actives raise or lower the signal. Put shortly:
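Read-out: Cy5 immunofluorescence for p53 in fixed, permeabilized HepG2, imaged by HCS with Hoechst-defined nuclei. Dosing was 24 hr at 0.39–200 uM in 0.5% DMSO. Curves were fitted bidirectionally relative to DMSO.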

A word on the AC50: it is the midpoint of the concentration-response curve, whichever way the signal moves.

SMILES strings stand for the structures. Records with an inconclusive call do not appear. The source made the active and inactive calls. How the source made its calls, unless noted: active means hit-call score of the fitted dose curve at least 0.9, where 1 is the maximum; inactive means score below 0.9.

For the molecule `Nc1ccc2c(c1)C(=O)c1ccccc1C2=O`, the call in experiment [1], in [2], in [3], in experiment [4], in [5] and in experiment [6] was inactive. In addition, in experiment [7], the outcome was inactive. The AC50 in [8] is 16.1 µM (active).

Take `COc1cc(/C=C/C(=O)CC(=O)/C=C/c2ccc(O)c(OC)c2)ccc1O`: the result in [1], in [2], in experiment [3], in experiment [5], in experiment [7] and in experiment [8] was inactive. The values for the AC50 in experiment [4] and in experiment [6] were 38 µM (active) and 48 µM (active), respectively.

With `CC(C)(C)c1cc(O)c(C(C)(C)C)cc1O`, the outcome in experiment [1], in experiment [2], in experiment [3], in experiment [5] and in [6] was inactive. Further, the half-maximal activity concentration (AC50) in experiment [4] is 53.6 µM (active); in experiment [7], 82.8 µM (active); in [8], 51.3 µM (active).

Turning to `Cc1cccc(Nc2cc(Cl)nc(SCC(=O)O)n2)c1C`, the molecule was classed as inactive in [1], in [2], in experiment [3], in experiment [4], in [5] and in experiment [6]. Further, the result in [7], in experiment [9] and in experiment [8] was inactive.

With `Cc1ccc2ncccc2c1`, the call in experiment [1], in [2], in [3], in experiment [4], in experiment [5] and in experiment [6] was inactive. Also, the molecule was classed as inactive in [7], in [9] and in [8].

Consider `O=C(O)CCCCC(=O)O`, for which the molecule was called inactive in experiment [1], in experiment [2], in experiment [3], in experiment [4], in experiment [5] and in experiment [6]. Moreover, the call in experiment [7] and in experiment [8] was inactive.

Turning to `CCCCCCCC=O`, the outcome in experiment [1], in experiment [2], in experiment [3], in [4], in experiment [5] and in experiment [6] was inactive. The molecule was called inactive in [7] and in experiment [8].

For `Cc1c(C(=O)O)c(O)cc2c1C(=O)c1c(O)c([C@@H]3O[C@H](CO)[C@@H](O)[C@H](O)[C@H]3O)c(O)c(O)c1C2=O`, the molecule was called inactive in experiment [1], in experiment [2], in experiment [3], in experiment [4], in [5] and in [6]. For the same molecule, the call in [7] and in experiment [8] was inactive.

For `OC[C@@H](O)[C@@H](O)[C@H](O)[C@H](O)CO`, the molecule was classed as inactive in [1], in experiment [2], in experiment [3], in [4], in [5] and in [6]. Moreover, the molecule was classed as inactive in experiment [7] and in experiment [8].

Turning to `COc1cc(-c2nc(NC(=O)c3cc4cc(C)cc(C)c4n3CC(=O)O)sc2CCC2CCCCC2)c(OC)cc1Cl`, the molecule was called inactive in [1]. In addition, the AC50 in experiment [2] was 38.6 µM (active); in experiment [3], 61.4 µM (active); in [4], 29.3 µM (active); in experiment [5], 26.5 µM (active); in [6] it was 15 µM (active); in experiment [7], 14.4 µM (active). Besides, in experiment [8], the AC50 was 23.4 µM (active).

For the molecule `CC(=O)OCCOCCOCCOC(C)=O`, the result in experiment [1], in experiment [2], in [3], in experiment [4], in experiment [5] and in experiment [6] was inactive. Further, the molecule was classed as inactive in experiment [7], in experiment [9] and in experiment [8].

`CNCc1cc(F)ccc1Oc1ccc(Cl)c(Cl)c1`: the outcome in experiment [1], in experiment [2], in experiment [5] and in [8] was inactive. Besides, the AC50 is 54.7 µM (active) in experiment [3], 101 µM (active) in experiment [4], 109 µM (active) in experiment [6] and 32.6 µM (active) in experiment [7].

Take `COCCOCCOC`: the molecule was called inactive in [1], in experiment [2], in [3], in experiment [4], in experiment [5] and in [6]. In addition, the call in [7], in [9] and in [8] was inactive.

For the molecule `O=c1[nH]cc(F)c(=O)[nH]1`, the result in experiment [1], in [3], in experiment [4], in experiment [5], in experiment [6] and in experiment [7] was inactive. Moreover, the concentration at half-maximal activity (AC50) was 1.06 µM (active) in experiment [2] and 1.52 µM (active) in [8].

As to `Nc1nc(N)c2nc(CNc3ccc(C(=O)N[C@@H](CCC(=O)O)C(=O)O)cc3)cnc2n1`, the result in [1], in experiment [2], in experiment [3], in experiment [4], in experiment [5] and in experiment [6] was inactive. The molecule was called inactive in experiment [7], in experiment [9] and in [8].

For the molecule `COCCOC[C@H](CC1(C(=O)NC2CCC(C(=O)O)CC2)CCCC1)C(=O)Oc1ccc2c(c1)CCC2` (stereo not given in full), the molecule was classed as inactive in experiment [1], in [2], in [3], in experiment [4], in experiment [5] and in experiment [6]. Besides, the molecule was called inactive in experiment [7] and in experiment [8].

Consider `CCc1c(C(=O)NN2CCCCC2)nn(-c2ccc(Cl)cc2Cl)c1-c1ccc(Br)cc1`, for which the AC50 in experiment [1] was 1.69 µM (active); in experiment [2], 27.9 µM (active); in [4], 21.5 µM (active); in experiment [5], 39 µM (active); in experiment [7], 47 µM (active); in [8] it was 14.6 µM (active). For the same molecule, the molecule was classed as inactive in [3], in [6] and in experiment [9].

Turning to `NC(=O)Cn1c(=O)cc(CCN2CCN(c3nccc4sccc34)CC2)c2ccc(F)cc21`, the molecule was called inactive in experiment [1], in experiment [2], in experiment [3], in [4], in experiment [5] and in experiment [6]. For the same molecule, the molecule was called inactive in experiment [7] and in [8].

Take `O=[N+]([O-])C(CO)(CO)CO`: the call in experiment [1], in experiment [2], in experiment [3], in experiment [4], in experiment [5] and in [6] was inactive. Also, the molecule was classed as inactive in [7], in [9] and in experiment [8].

In the case of `COc1cc(S(=O)(=O)O)c(C)cc1N=Nc1c(O)ccc2cc(S(=O)(=O)O)ccc12`, the molecule was called inactive in [1], in experiment [2], in experiment [3], in [4], in experiment [5] and in experiment [7]. The call in experiment [9] and in experiment [8] was inactive. The AC50 in experiment [6] is 100 µM (active).

For `FC(F)(F)C(F)(F)C(F)(F)C(F)(F)C(F)(F)C(F)(F)CCI`, the molecule was classed as inactive in experiment [1], in experiment [2], in experiment [3], in experiment [4], in experiment [5] and in experiment [6]. The molecule was called inactive in experiment [7] and in [8].

As for `COc1cccc2c1C(=O)c1c(O)c3c(c(O)c1C2=O)C[C@@](O)(C(=O)CO)C[C@@H]3O[C@H]1C[C@H](N)[C@H](O)[C@H](C)O1`, the molecule was classed as inactive in [1], in experiment [3], in experiment [4], in experiment [5] and in [6]. For the same molecule, the AC50 in experiment [2] was 4.04 µM (active); in experiment [7], 24.6 µM (active); in [8], 3.58 µM (active).

For `CC(=O)OC/C=C(\C)CCC=C(C)C`, the call in experiment [1], in [2], in [3], in experiment [4], in [5] and in [6] was inactive. For the same molecule, the molecule was classed as inactive in [7] and in experiment [8].

In the case of `C[Si]1(C)O[Si](C)(C)O[Si](C)(C)O[Si](C)(C)O1`, the molecule was classed as inactive in experiment [1], in experiment [2], in experiment [3], in experiment [4], in experiment [5] and in [6]. In addition, the molecule was classed as inactive in experiment [7] and in experiment [8].
